Laboratory results from the supplement of paper PMC6411743.
± gives the standard deviation of the averaged measurements. Of roughly 6,200 targets only a part is listed; those with the largest changes were picked by preference.

How the values were obtained:
Experiment in all cases: NP40-soluble protein abundance relative to vehicle (solubility fold change) (ratio); higher = more soluble protein in presence of AMP-PNP
[1] = target: A0A024R216|Q9Y3E1 (UniProt Q9Y3E1)
Outline: (§1)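 Eight concentrations, 0.1 to 10 mM, were tested on Jurkat crude lysate for 10 min at room temperature and then 3 min at 37 °C, in three independent experiments. The lysate was solubilised with 0.8% NP40 and benzonase, ultracentrifuged, and the supernatant TMT-labelled for LC-MS/MS. Each value is the fold change against the detergent-processed vehicle in its own replicate, from vsn-normalised intensities.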

[2] = target: A0A024RAC6 (UniProt Q14241)
A0A024RAC6, sequence (Q14241 whole entry): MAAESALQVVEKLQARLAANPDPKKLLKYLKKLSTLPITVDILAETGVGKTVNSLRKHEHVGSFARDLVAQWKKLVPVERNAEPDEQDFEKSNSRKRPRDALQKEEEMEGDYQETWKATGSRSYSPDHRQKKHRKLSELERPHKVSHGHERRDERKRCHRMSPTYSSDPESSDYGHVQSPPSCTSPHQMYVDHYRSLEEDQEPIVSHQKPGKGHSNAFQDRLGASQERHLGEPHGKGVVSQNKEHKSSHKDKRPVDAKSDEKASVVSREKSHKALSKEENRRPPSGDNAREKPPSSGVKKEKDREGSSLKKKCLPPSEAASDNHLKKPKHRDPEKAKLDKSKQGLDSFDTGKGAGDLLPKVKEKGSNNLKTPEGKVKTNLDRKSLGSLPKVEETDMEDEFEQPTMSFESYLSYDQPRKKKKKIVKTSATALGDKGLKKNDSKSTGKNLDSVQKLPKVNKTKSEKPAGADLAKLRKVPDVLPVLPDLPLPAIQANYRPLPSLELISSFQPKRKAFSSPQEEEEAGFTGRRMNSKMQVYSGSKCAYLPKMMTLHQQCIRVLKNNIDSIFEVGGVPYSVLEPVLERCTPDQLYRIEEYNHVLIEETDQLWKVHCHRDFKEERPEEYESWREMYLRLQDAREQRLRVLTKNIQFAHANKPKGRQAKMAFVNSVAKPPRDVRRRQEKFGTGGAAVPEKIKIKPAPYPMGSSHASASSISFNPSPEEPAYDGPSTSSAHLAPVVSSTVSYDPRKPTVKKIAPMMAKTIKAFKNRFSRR
Outline: as §1

[3] = target: A0A075B738|P16284|P16284-6 (UniProt P16284)
Outline: as §1

[4] = target: T1, A0A087WUL0|Q3LXA3 (UniProt Q3LXA3)
T1 sequence (whole entry): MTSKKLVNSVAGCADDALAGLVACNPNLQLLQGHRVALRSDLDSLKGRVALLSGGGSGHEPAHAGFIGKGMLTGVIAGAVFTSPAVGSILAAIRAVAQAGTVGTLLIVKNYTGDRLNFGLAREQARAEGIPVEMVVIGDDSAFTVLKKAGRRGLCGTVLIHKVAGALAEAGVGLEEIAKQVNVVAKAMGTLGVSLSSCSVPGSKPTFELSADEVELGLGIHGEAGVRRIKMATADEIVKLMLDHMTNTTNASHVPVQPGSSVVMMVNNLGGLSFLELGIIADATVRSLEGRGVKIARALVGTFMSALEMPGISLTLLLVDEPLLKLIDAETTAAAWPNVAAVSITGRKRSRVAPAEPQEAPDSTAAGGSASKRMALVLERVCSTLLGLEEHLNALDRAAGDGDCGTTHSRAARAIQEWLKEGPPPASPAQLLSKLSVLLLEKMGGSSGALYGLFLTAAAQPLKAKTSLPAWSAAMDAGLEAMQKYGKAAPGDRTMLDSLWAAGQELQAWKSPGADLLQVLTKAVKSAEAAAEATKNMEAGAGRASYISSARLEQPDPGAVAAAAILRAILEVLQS
Outline: as §1

[5] = target: T2, A0A087WUT6|O60841 (UniProt O60841)
T2 sequence (whole entry): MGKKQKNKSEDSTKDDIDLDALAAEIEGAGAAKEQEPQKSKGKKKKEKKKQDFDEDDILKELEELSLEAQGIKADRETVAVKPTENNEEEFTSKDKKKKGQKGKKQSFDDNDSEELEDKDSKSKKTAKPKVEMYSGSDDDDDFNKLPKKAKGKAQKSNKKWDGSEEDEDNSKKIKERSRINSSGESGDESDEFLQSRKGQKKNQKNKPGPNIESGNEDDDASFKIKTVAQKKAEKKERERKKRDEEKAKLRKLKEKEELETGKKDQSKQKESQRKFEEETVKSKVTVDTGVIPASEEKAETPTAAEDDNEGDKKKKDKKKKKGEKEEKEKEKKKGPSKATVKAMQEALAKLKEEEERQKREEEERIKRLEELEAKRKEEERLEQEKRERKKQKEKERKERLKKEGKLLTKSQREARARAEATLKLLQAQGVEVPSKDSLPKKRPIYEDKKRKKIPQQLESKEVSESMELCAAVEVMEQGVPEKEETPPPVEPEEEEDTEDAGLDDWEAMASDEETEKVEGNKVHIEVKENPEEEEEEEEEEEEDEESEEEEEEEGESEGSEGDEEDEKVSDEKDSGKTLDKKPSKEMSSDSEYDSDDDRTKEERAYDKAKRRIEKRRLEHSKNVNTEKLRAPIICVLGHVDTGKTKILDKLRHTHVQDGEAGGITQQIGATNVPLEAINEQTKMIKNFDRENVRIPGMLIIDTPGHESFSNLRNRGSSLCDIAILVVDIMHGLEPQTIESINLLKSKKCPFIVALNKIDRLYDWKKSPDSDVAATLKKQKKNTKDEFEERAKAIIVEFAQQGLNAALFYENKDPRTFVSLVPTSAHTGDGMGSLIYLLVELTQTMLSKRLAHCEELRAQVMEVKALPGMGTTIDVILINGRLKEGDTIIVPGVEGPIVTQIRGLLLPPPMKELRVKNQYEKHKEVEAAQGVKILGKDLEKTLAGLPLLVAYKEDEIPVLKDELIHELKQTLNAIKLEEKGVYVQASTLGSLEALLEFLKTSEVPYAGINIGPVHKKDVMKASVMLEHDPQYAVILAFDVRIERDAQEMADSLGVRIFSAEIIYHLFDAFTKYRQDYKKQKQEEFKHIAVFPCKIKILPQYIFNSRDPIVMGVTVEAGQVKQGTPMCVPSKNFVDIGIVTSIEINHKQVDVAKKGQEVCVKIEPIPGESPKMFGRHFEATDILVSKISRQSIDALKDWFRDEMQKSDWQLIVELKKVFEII
Outline: as §1

A0A024R216|Q9Y3E1, sequence (Q9Y3E1 whole entry, one chain of several): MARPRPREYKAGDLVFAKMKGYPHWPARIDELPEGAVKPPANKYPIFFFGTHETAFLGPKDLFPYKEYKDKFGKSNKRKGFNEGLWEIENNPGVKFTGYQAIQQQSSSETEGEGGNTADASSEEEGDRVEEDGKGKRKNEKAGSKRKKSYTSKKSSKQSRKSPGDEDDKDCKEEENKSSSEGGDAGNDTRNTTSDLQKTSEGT

Compound: Nc1ncnc2c1ncn2[C@@H]1O[C@H](COP(=O)(O)OP(=O)(O)NP(=O)(O)O)[C@@H](O)[C@H]1O [adenylyl imidodiphosphate]
- NP40-soluble protein abundance ([1]; concentration: 1mM): 1 ± 0.031
- NP40-soluble protein abundance ([1]; concentration: 2mM): 1.1 ± 0.17
- NP40-soluble protein abundance ([1]; concentration: 4mM): 1.05 ± 0.074
- NP40-soluble protein abundance ([1]; concentration: 6mM): 1.16 ± 0.074
- NP40-soluble protein abundance ([1]; concentration: 8mM): 1.11 ± 0.06
- NP40-soluble protein abundance ([1]; concentration: 10mM): 1.17 ± 0.14
- NP40-soluble protein abundance ([2]; concentration: 1mM): 1.05 ± 0.014
- NP40-soluble protein abundance ([2]; concentration: 2mM): 1.13 ± 0.076
- NP40-soluble protein abundance ([2]; concentration: 4mM): 1.06 ± 0.029
- NP40-soluble protein abundance ([2]; concentration: 6mM): 1.08 ± 0.044
- NP40-soluble protein abundance ([2]; concentration: 8mM): 1.06 ± 0.022
- NP40-soluble protein abundance ([2]; concentration: 10mM): 1.09 ± 0.019
- NP40-soluble protein abundance ([3]; concentration: 1mM): 1.02 ± 0.027
- NP40-soluble protein abundance ([3]; concentration: 2mM): 1.08 ± 0.095
- NP40-soluble protein abundance ([3]; concentration: 4mM): 1.01 ± 0.033
- NP40-soluble protein abundance ([3]; concentration: 6mM): 0.995 ± 0.011
- NP40-soluble protein abundance ([3]; concentration: 8mM): 0.98 ± 0.013
- NP40-soluble protein abundance ([3]; concentration: 10mM): 0.994 ± 0.032
- NP40-soluble protein abundance ([4]; concentration: 1mM): 1.02 ± 0.024
- NP40-soluble protein abundance ([4]; concentration: 2mM): 1.05 ± 0.05
- NP40-soluble protein abundance ([4]; concentration: 4mM): 1.03 ± 0.054
- NP40-soluble protein abundance ([4]; concentration: 6mM): 0.997 ± 0.01
- NP40-soluble protein abundance ([4]; concentration: 8mM): 0.963 ± 0.027
- NP40-soluble protein abundance ([4]; concentration: 10mM): 1.02 ± 0.036
- NP40-soluble protein abundance ([5]; concentration: 1mM): 1.05 ± 0.012
- NP40-soluble protein abundance ([5]; concentration: 2mM): 1.02 ± 0.018
- NP40-soluble protein abundance ([5]; concentration: 4mM): 1.02 ± 0.017
